Source: PubChem BioAssay AID1159580 (chemical genetic matrix, 2015)
Among all 5,500 compounds or so, about 2,000 (36%) were called active. About 18% were inconclusive and are not listed. Cut-off read from the data, not from the text of the source: active = normalized growth mostly below about 0.91 (no sharp cut-off); inconclusive = no clear call, values can overlap the other calls; inactive = mostly above about 0.92. Some of the results follow.

Assay: chemical genetic growth profiling, strain panel (AID 1159580);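 note: tested at 20 µM; growth read once vehicle control cultures reached saturation at 30 °C; 1 = growth at the plate median or of vehicle wells; lower values mean less growth of the strain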
Settings: S. cerevisiae deletion strains, growth OD
[1] = locus YAL021C, strain ccr4, stronger effect = lower value
[2] = locus YAL026C, strain drs2, stronger effect = lower value
[3] = locus YAL030W, strain snc1, stronger effect = lower value
[4] = locus YBL061C, strain skt5, stronger effect = lower value
[5] = locus YBR009C, strain hhf1, stronger effect = lower value
[6] = locus YBR023C, strain chs3, stronger effect = lower value
[7] = locus YBR171W, strain sec66, stronger effect = lower value
[8] = locus YBR231C, strain swc5, stronger effect = lower value
[9] = locus YBR279W, strain paf1, stronger effect = lower value
[10] = locus YCL011C, strain gbp2, stronger effect = lower value
[11] = locus YCL016C, strain dcc1, stronger effect = lower value
[12] = locus YCL069W, strain vba3, stronger effect = lower value
[13] = locus YCR088W, strain abp1, stronger effect = lower value
[14] = locus YDL005C, strain med2, stronger effect = lower value
[15] = locus YDL040C, strain nat1, stronger effect = lower value
[16] = locus YDR001C, strain nth1, stronger effect = lower value
[17] = locus YDR069C, strain doa4, stronger effect = lower value
[18] = locus YDR137W, strain rgp1, stronger effect = lower value
[19] = locus YDR159W, strain sac3, stronger effect = lower value
[20] = locus YDR297W, strain sur2, stronger effect = lower value
[21] = locus YDR334W, strain swr1, stronger effect = lower value
[22] = locus YDR335W, strain msn5, stronger effect = lower value
[23] = locus YDR392W, strain spt3, stronger effect = lower value
[24] = locus YEL003W, strain gim4, stronger effect = lower value
[25] = locus YEL037C, strain rad23, stronger effect = lower value
[26] = locus YEL061C, strain CIN8 (second series), stronger effect = lower value
[27] = locus YER015W, strain faa2, stronger effect = lower value
[28] = locus YER016W, strain bim1, stronger effect = lower value
[29] = locus YER111C, strain swi4, stronger effect = lower value
[30] = locus YER155C, strain BEM2 (second series), stronger effect = lower value
[31] = locus YFR010W, strain ubp6, stronger effect = lower value
[32] = locus YGL167C, strain pmr1, stronger effect = lower value
[33] = locus YGL173C, strain kem1, stronger effect = lower value
[34] = locus YGL227W, strain vid30, stronger effect = lower value
[35] = locus YGL240W, strain doc1, stronger effect = lower value
[36] = locus YGL253W, strain hxk2, stronger effect = lower value
[37] = locus YHR013C, strain ard1, stronger effect = lower value
[38] = locus YHR027C, strain rpn1, stronger effect = lower value
[39] = locus YHR142W, strain chs7, stronger effect = lower value
[40] = locus YJL092W, strain hpr5, stronger effect = lower value
[41] = locus YJL095W, strain BCK1 (second series), stronger effect = lower value
[42] = locus YJL115W, strain asf1, stronger effect = lower value
[43] = locus YJL129C, strain trk1, stronger effect = lower value
[44] = locus YJL154C, strain vps35, stronger effect = lower value
[45] = locus YJL164C, strain tpk1, stronger effect = lower value
[46] = locus YJL166W, strain qcr8, stronger effect = lower value
[47] = locus YJL187C, strain SWE1, stronger effect = lower value
[48] = locus YKL160W, strain elf1, stronger effect = lower value
[49] = locus YKR026C, strain gcn3, stronger effect = lower value
[50] = locus YKR091W, strain srl3, stronger effect = lower value
[51] = locus YLL001W, strain dnm1, stronger effect = lower value
[52] = locus YLL026W, stronger effect = lower value
[53] = locus YLL041C, strain sdh2, stronger effect = lower value
[54] = locus YLR027C, strain aat2, stronger effect = lower value
[55] = locus YLR221C, strain rsa3, stronger effect = lower value
[56] = locus YLR258W, strain gsy2, stronger effect = lower value
[57] = locus YLR262C, strain YPT6 (second series), stronger effect = lower value
[58] = locus YLR320W, strain mms22, stronger effect = lower value
[59] = locus YLR342W, strain FKS1, stronger effect = lower value
[60] = locus YLR357W, strain rsc2, stronger effect = lower value
[61] = locus YLR370C, strain arc18, stronger effect = lower value
[62] = locus YLR384C, strain iki3, stronger effect = lower value
[63] = locus YML120C, strain ndi1, stronger effect = lower value
[64] = locus YMR058W, strain fet3, stronger effect = lower value
[65] = locus YMR125W, strain sto1, stronger effect = lower value
[66] = locus YMR129W, stronger effect = lower value
[67] = locus YMR205C, strain PFK2, stronger effect = lower value
[68] = locus YMR231W, strain pep5, stronger effect = lower value
[69] = locus YNL071W, strain lat1, stronger effect = lower value
[70] = locus YNL209W, strain ssb2, stronger effect = lower value
[71] = locus YNL248C, strain rpa49, stronger effect = lower value
[72] = locus YNL322C, strain KRE1 (second series), stronger effect = lower value
[73] = locus YNR049C, strain mso1, stronger effect = lower value
[74] = locus YOR001W, strain rrp6, stronger effect = lower value
[75] = locus YOR070C, strain gyp1, stronger effect = lower value
[76] = locus YOR080W, strain dia2, stronger effect = lower value
[77] = locus YOR083W, strain WHI5, stronger effect = lower value
[78] = locus YOR106W, strain vam3, stronger effect = lower value
[79] = locus YOR265W, strain rbl2, stronger effect = lower value
[80] = locus YOR270C, strain vph1, stronger effect = lower value
[81] = locus YOR290C, strain snf2, stronger effect = lower value
[82] = locus YPL051W, strain arl3, stronger effect = lower value
[83] = locus YPL078C, strain atp4, stronger effect = lower value
[84] = locus YPL106C, strain sse1, stronger effect = lower value
[85] = locus YPL240C, strain hsp82, stronger effect = lower value

Measured: normalized growth

O=C(O)C1CN(CCCP(=O)(O)O)CCN1 (stereo not given)
inactive: locus YAL040C, strain CLN3, stronger effect = lower value 0.977 | locus YCL061C, strain MRC1 (second series), stronger effect = lower value 0.994 | locus YDR363W, strain ESC2, stronger effect = lower value 0.965 | locus YER002W, strain NOP16, stronger effect = lower value 0.975 | locus YGR078C, strain PAC10, stronger effect = lower value 0.966 | locus YGR229C, strain SMI1, stronger effect = lower value 0.967 | locus YJR075W, strain HOC1, stronger effect = lower value 0.987 | locus YNL128W, strain TEP1, stronger effect = lower value 1.02 | locus YNL175C, strain NOP13, stronger effect = lower value 0.974 | locus YNL197C, strain WHI3, stronger effect = lower value 0.99 | locus YNL224C, strain SQS1, stronger effect = lower value 0.991 | locus YOR083W, strain WHI5 (second series), stronger effect = lower value 1.04 | locus YPL055C, strain LGE1, stronger effect = lower value 0.951 | locus YPL241C, strain CIN2, stronger effect = lower value 0.984

COc1ccc(-c2cc(=O)c3c(O)c(OC)c(OC)c(OC)c3o2)cc1
inactive: [1] 0.987 | [2] 0.988 | [3] 1 | [4] 0.99 | [5] 0.995 | [6] 0.993 | [7] 0.999 | [8] 0.986 | [9] 0.999 | [10] 0.987 | [11] 0.968 | [12] 0.983 | [13] 0.996 | [14] 0.986 | [15] 0.993 | [16] 0.992 | [17] 0.976 | [18] 1 | [19] 1 | locus YDR195W, strain ref2 0.953 | [20] 0.987 | [21] 0.977 | [22] 0.995 | [23] 0.991 | [24] 0.984 | [25] 0.992 | [26] 0.998 | [27] 0.989 | [28] 0.998 | [29] 0.997 | [30] 0.978 | [31] 1 | [32] 0.995 | [33] 1.02 | [34] 1 | [35] 1 | [36] 1 | [37] 0.971 | [38] 0.964 | [39] 0.986 | [40] 0.99 | [41] 1 | [42] 0.979 | [43] 0.979 | [44] 0.988 | [45] 1.01 | [46] 0.998 | [47] 0.995 | [48] 0.972 | [49] 1.01 | [50] 0.994 | [51] 0.999 | [52] 0.983 | [53] 0.982 | [54] 0.991 | [55] 0.992 | [56] 0.982 | [57] 1 | [58] 1 | [59] 0.99 | [60] 0.97 | [61] 0.983 | [62] 0.99 | [63] 0.992 | [64] 0.976 | [65] 0.974 | [66] 0.989 | [67] 0.997 | [68] 1.01 | [69] 1 | [70] 0.984 | [71] 0.969 | [72] 1.01 | [73] 0.984 | [74] 0.998 | [75] 0.99 | [76] 0.984 | [77] 0.993 | [78] 0.955 | [79] 0.983 | [80] 1.01 | [81] 0.955 | [82] 0.981 | [83] 0.991 | [84] 0.981 | [85] 0.99

COc1ccc(-c2cc(=O)c3c(OC)c(OC)c(OC)c(OC)c3o2)cc1
inactive: [1] 0.996 | [3] 0.959 | [5] 0.91 | [7] 0.961 | [9] 0.942 | [12] 0.934 | [13] 0.937 | [14] 0.985 | [15] 0.975 | [16] 0.959 | [17] 0.981 | [19] 0.931 | locus YDR195W, strain ref2 1.05 | [20] 0.954 | [21] 0.938 | [24] 0.964 | [25] 0.99 | [29] 0.978 | [31] 0.967 | [32] 0.972 | [33] 0.913 | [37] 0.887 | [38] 0.974 | locus YHR030C, strain SLT2, stronger effect = lower value 1.02 | locus YHR079C, strain IRE1, stronger effect = lower value 1.02 | [40] 0.946 | locus YJL095W, strain BCK1, stronger effect = lower value 0.984 | [42] 0.977 | [44] 0.996 | [45] 0.933 | locus YJR066W, strain TOR1, stronger effect = lower value 0.964 | [49] 0.974 | [50] 0.986 | [51] 0.922 | [52] 0.968 | [53] 0.973 | locus YLR113W, strain HOG1, stronger effect = lower value 0.96 | [56] 0.944 | [60] 0.924 | [62] 0.978 | [63] 0.948 | [65] 0.899 | [66] 0.978 | [68] 1.01 | locus YNL183C, strain NPR1, stronger effect = lower value 0.937 | [70] 0.994 | [71] 0.997 | [72] 0.943 | [73] 0.985 | [74] 0.962 | [75] 0.961 | [76] 0.992 | locus YOR231W, strain MKK1, stronger effect = lower value 1.02 | [79] 0.94 | [81] 0.886 | [84] 0.927 | [85] 0.966 | locus YPL256C, strain CLN2, stronger effect = lower value 1.04
active: [2] 0.846 | [4] 0.792 | [6] 0.848 | [8] 0.795 | [10] 0.907 | [11] 0.911 | locus YCL061C, strain MRC1, stronger effect = lower value 0.918 | [18] 0.705 | [22] 0.915 | [23] 0.248 | [26] 0.874 | [27] 0.912 | [28] 0.898 | [30] 0.51 | [34] 0.87 | [35] 0.84 | [36] 0.792 | [39] 0.54 | [41] 0.899 | [43] 0.774 | [46] 0.801 | [47] 0.922 | [48] 0.887 | [54] 0.892 | [55] 0.889 | [57] 0.692 | [58] 0.635 | [59] 0.904 | [61] 0.862 | [64] 0.845 | [67] 0.78 | [69] 0.473 | [77] 0.879 | [78] 0.837 | [80] 0.644 | [82] 0.882 | [83] 0.791
